In PubChem BioAssay AID2113 (National Center for Advancing Translational Sciences (NCATS), 2009):
Inconclusive results are not listed. Where a call stands in place of a potency, no number is given. Activity calls are given as the source filed them. Calls follow the shape of the dose curve; as a rule, active = well fitted curve in either direction with a large enough effect; inconclusive = small, poorly fitted or top-dose-only effect; inactive = no such curve, though single readings can be large or run the other way.

These molecules were tested against Lysosomal alpha-glucosidase (Homo sapiens) (UniProt P10253) (assay: Confirmation of Inhibitors and Activators of Human alpha-Glucosidase From Spleen Homogenate). Details: alpha-glucosidase enzyme activity; series mostly up to 60.5 µM.
In short: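 Compounds titrated against spleen-homogenate alpha-glucosidase, pH 5.0, 1 mM 4-MU-glucoside substrate, 37 C for 40 min. Fluorescence after pH 10 stop, normalised to no-enzyme and enzyme controls; Hill-equation AC50.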
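For potency in this document: fluorescence of 4-methylumbelliferone released from a fluorogenic glucopyranoside substrate at pH 5.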
Potency is read from the fitted curve at half-maximal effect.

Q: How did the Potency turn out when `CCC(C)NC(=O)CCC(=O)Nc1ccc2nc(N3CCOCC3)cc(C)c2c1` (stereo unspecified) was run?
A: inactive

Q: How did the Potency turn out when `CCCc1cc(-c2nc(N)ncc2-c2ccc3c(c2)OCCCO3)c(O)cc1OC` was run?
A: inactive

Q: With `Cc1ccc(S(=O)(=O)N2CCN(C(=O)CSc3nc4ccccc4c(=O)[nH]3)CC2)c(C)c1` as the molecule, how does the Potency read?
A: inactive

Q: `Cc1ccccc1S(=O)(=O)N1CCOCC1` was tested. Which Potency did it give?
A: inactive

Q: For `COc1ccc2cc(C#N)c(=O)oc2c1`, which Potency is on record?
A: inactive

Q: With `O=S(=O)(c1cccc(Br)c1)N1CCOCC1` as the molecule, how does the Potency read?
A: inactive

Q: With `O=C(c1ccc2ccccc2c1)N1CCN(S(=O)(=O)c2ccccc2)CC1` as the molecule, how does the Potency read?
A: inactive

Q: How did the Potency turn out when `O=c1oc2ccccc2cc1-c1nc2c(s1)CCc1ccccc1-2` was run?
A: inactive

Q: How did the Potency turn out when `O=S(=O)(c1ccc2ccccc2c1)N1CCOCC1` was run?
A: inactive

Q: Which Potency does the source give for `O=S(=O)(c1ccc(Cl)cc1)N1CCN(c2nc(Nc3cc(Cl)ccc3O)nc3ccccc23)CC1` here?
A: inactive

Q: How did the Potency turn out when `COc1cccc(S(=O)(=O)N2CCOCC2)c1` was run?
A: inactive

Q: How did the Potency turn out when `CN1c2ccccc2-c2nc3ccccc3n2C1c1ccccn1` (stereo unspecified) was run?
A: 14.1 µM (active)

Q: `COC(=O)c1c(NC(=O)Cn2nc(C(F)F)cc2C(F)F)sc(C)c1C` was tested. Which Potency did it give?
A: inactive

Q: For `CCN(CC)S(=O)(=O)c1ccc2c(c1)C(=NNc1ccccc1)c1cc(S(=O)(=O)N(CC)CC)ccc1-2`, which Potency is on record?
A: inactive

Q: For `COc1ccc2nc(-c3ccc(N(C)C)cc3)sc2c1`, which Potency is on record?
A: 7.08 µM (active)

Q: How did the Potency turn out when `Cc1nnc(SCC(=O)Nc2ccc3c(c2)COC3=O)n1-c1ccccc1` was run?
A: inactive

Q: Which Potency does the source give for `c1ccc(-c2nc3nc4ccccc4nc3n2CC2CCCO2)cc1` (stereo unspecified) here?
A: inactive

Q: `Cc1ccc(N/N=C2\CCS(=O)(=O)c3sccc32)cc1` was tested. Which Potency did it give?
A: inactive

Q: How did the Potency turn out when `CCOC(=O)CCc1cccc2c1CCC2=O` was run?
A: inactive

Q: `COc1ccc(CCn2c3c(c(=O)[nH]c2=S)CN(c2ccccc2)CN3)cc1OC` was tested. Which Potency did it give?
A: 8.91 µM (active)

Q: `O=C1Cc2cc(S(=O)(=O)N3CCN(c4cccc(C(F)(F)F)c4)CC3)ccc2N1` was tested. Which Potency did it give?
A: 18.8 µM [inhibitor] (active)

Q: How did the Potency turn out when `Cn1c2c(c(=O)n(C)c1=O)CN(CC1CCCO1)CN2` (stereo unspecified) was run?
A: inactive

Q: `OC[C@H]1NC[C@H](O)[C@@H](O)[C@H]1O` was tested. Which Potency did it give?
A: inactive

Q: How did the Potency turn out when `O=C(Cn1c(=O)[nH]n(-c2ccccc2)c1=O)N1CCCc2ccccc21` was run?
A: inactive

Q: `CC(=O)c1ccc(N2CCN(S(=O)(=O)c3ccc4c(c3)CC(C)N4C(C)=O)CC2)cc1` (stereo unspecified) was tested. Which Potency did it give?
A: inactive

Q: For `N#Cc1ccc(N2CCN(S(=O)(=O)c3ccc4c(c3)CC(=O)N4)CC2)cc1`, which Potency is on record?
A: 1.16 µM [inhibitor] (active)

Q: Which Potency does the source give for `Cc1ccc2nc(-c3ccccc3N)[nH]c2c1` here?
A: inactive

Q: How did the Potency turn out when `CCCN1CNc2c(c(=O)[nH]c(=S)n2CCc2c(Cl)cccc2Cl)C1` was run?
A: 35.5 µM (active)

Q: How did the Potency turn out when `CCc1sc(-c2cc3cccc(OC)c3oc2=O)nc1-c1cc(C)ccc1C` was run?
A: 15.8 µM (active)

Q: With `O=Cc1ccc(N2CCN(S(=O)(=O)c3ccc4c(c3)CC(=O)N4)CC2)cc1` as the molecule, how does the Potency read?
A: 4.61 µM [inhibitor] (active)

Q: With `COc1cc(/C=C/c2ccc3ccccc3n2)cc(OC)c1O` as the molecule, how does the Potency read?
A: inactive

Q: `CCCN1CNc2c(c(=O)[nH]c(=S)n2CCc2cccc(Cl)c2)C1` was tested. Which Potency did it give?
A: 12.6 µM (active)

Q: Which Potency does the source give for `CC1(C)CC(=O)c2cc(C(=O)NCc3ccco3)c(=O)n(-c3ccc(Cl)cc3)c2C1` here?
A: inactive

Q: How did the Potency turn out when `C[C@H]1OC(OC2C(O)[C@@H](O)C(OC3C(O)[C@@H](O)C(O)O[C@@H]3CO)O[C@@H]2CO)[C@H](O)C(O)C1N[C@H]1C=C(CO)[C@@H](O)[C@H](O)C1O` (stereo partly specified) was run?
A: inactive

Q: `CCOC(=O)c1cc2c(=O)n3cccc(C)c3nc2n(CCCOC)c1=NC(=O)c1cccnc1` was tested. Which Potency did it give?
A: inactive

Q: `NC(=NCc1ccccc1)NC(=O)c1nc(Cl)c(N)nc1N` was tested. Which Potency did it give?
A: inactive
